This passage reports outcome and AC50 results from PubChem BioAssay (EPA / NIEHS).

Several values for one entry are separate records, joined by “and”; a condition that tells them apart may be missing. Identical values can stand only once. Where a structure was tested more than once in an assay, its records may differ in their call. Activity calls are given as the source filed them. The calls were made as follows: active = hit-call score of the fitted dose curve at least 0.9, where 1 is the maximum; inactive = score below 0.9.

Chain of Tumor necrosis factor (Homo sapiens) (P01375 whole entry, looked up): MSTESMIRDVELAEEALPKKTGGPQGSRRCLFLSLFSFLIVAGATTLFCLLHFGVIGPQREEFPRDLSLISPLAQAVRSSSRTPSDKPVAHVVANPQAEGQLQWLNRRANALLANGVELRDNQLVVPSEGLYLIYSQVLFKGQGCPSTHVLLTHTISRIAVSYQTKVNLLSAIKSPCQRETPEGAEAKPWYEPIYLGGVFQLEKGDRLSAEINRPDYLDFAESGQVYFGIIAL

Read-out in this assay: Tumor necrosis factor (Homo sapiens) (UniProt P01375)
As to the kind of experiment: BSK_LPS_TNFa: BioMAP Diversity Plus: LPS Assay for Tumour Necrosis Factor alpha (TNFa) Biomarker Activity (AID 2283085). To be noted: primary human HUVEC with PBMC; actives raise or lower the signal. How it is done: BSK_LPS is a cell-based, multiplexed-readout assay that uses umbilical vein endothelium and peripheral blood mononuclear cells, a human vascular primary cell co-culture, with measurements taken at 24 hours after chemical dosing in a 96-well plate.BSK_LPS_TNFa is an assay component measured in the BSK_LPS assay. It measures TNF-a antibody related to regulation of gene expression using ELISA technology.Data from the assay component BSK_LPS_TNFa was analyzed into 1 assay endpoint. This assay endpoint, BSK_LPS_TNFa, was analyzed with bidirectional fitting relative to DMSO as the negative control and baseline of activity. Using a type of binding reporter, gain or loss-of-signal activity can be used to understand changes in the signaling as they relate to the gene TNF. Furthermore, this assay endpoint can be referred to as a primary readout, because this assay has produced multiple assay endpoints where this one serves a signaling function. To generalize the intended target to other relatable targets, this assay endpoint is annotated to the cytokine intended target family, where the subfamily is inflammatory factor.
The levels of cell surface (or secreted, indicated by the prefix "s") biomarker endpoints were measured by ELISA. Overt cytotoxicity to cells in confluent adherent cultures (all systems other than the BT system) was assessed by measuring total protein levels using sulforhodamine B (SRB) staining in parallel cultures at the time of biomarker measurements, indicated as SRB endpoints. For proliferation assays for adherent cell types, individual cell types are cultured at sub-confluence and relative cell numbers quantified by SRB staining at time points optimized for each system (48 h: 3C and CASM3C systems; 72 h: BT and HDF3CGF systems; 96 h: SAg system). SRB was performed by staining cells with 0.1% SRB after fixation with 10% TCA and reading wells at 560 nm.Viability and proliferation of PBMC (T cells) was quantified by Alamar Blue reduction for the SAg and BT systems. For PBMC viability (referred to as PBMC Cytotoxicity within the assay endpoint names), cells were plated (75,000/well in a 96-well plate) and then chemical samples added for 1 h before addition of activators, SEB and TSST-1 (20 ng/mL final concentration each). Cells were incubated for 90 h. Then, Alamar Blue (20 uL/well) (Invitrogen, Cat DAL1100) was added for 6 h, and the plates were read with a fluorescence microplate reader at 546/580 nm (excitation/emission). For PBMC proliferation, cells were plated and activated as above but incubated for only 16 h prior to addition of Alamar Blue. Plates were read after 6 h.
For `OCC(F)(F)C(F)(F)C(F)(F)C(F)(F)C(F)(F)C(F)(F)C(F)(F)C(F)(F)CO`, the result was inactive and the half-maximal activity concentration (AC50) (commonly the concentration at which the activity in the assay is half-maximal) was 0.399 µM (active).

Take `C=CC(=O)OCC(F)(F)C(F)(F)C(F)(F)C(F)(F)C(F)(F)C(F)(F)C(F)(F)C(F)F`: the result was inactive.

On to `CCN(CC)c1ccc(C=O)cc1`, for which the outcome was inactive.

With `CNS(=O)(=O)C(F)(F)C(F)(F)C(F)(F)C(F)(F)C(F)(F)C(F)(F)C(F)(F)C(F)(F)F`, the outcome was inactive.

Regarding `O=C=Nc1cccc2c(N=C=O)cccc12`, the outcome was inactive.

As to `FC(F)(F)C(F)(F)C(F)(F)CC1CO1` (stereo not given), the result was inactive.

For `C=CC(=O)OCC(F)(F)C(F)(F)C(F)(F)COC(=O)C=C`, the AC50 is 14.9 µM (active) and 15.7 µM (active).

Consider `C[Si](Cl)(Cl)CCC(F)(F)C(F)(F)C(F)(F)C(F)(F)C(F)(F)C(F)(F)F`, for which the outcome was inactive.

In the case of `CC1=CC2C3C=CC(C3)C2C1C` (stereo not given), the AC50 was 31.3 µM (active).

For `O=C(O)CCC(F)(F)C(F)(F)C(F)(F)F`, the outcome was inactive.

With `O=C(O)C(F)(F)C(F)(F)C(F)(F)OC(F)(C(F)(F)F)C(F)(F)F`, the outcome was inactive.

With `CC(C)CCCC(C)CCO` (stereo not given), the outcome was inactive.

For the compound `O=C(O)C(F)(F)C(F)(F)C(F)(F)OC(F)(F)F`, the outcome was inactive.

As to `NC(=O)C(F)(F)C(F)(F)C(F)(F)F`, the outcome was inactive.

Consider `C=CC(=O)OCCC(F)(F)C(F)(F)C(F)(F)C(F)(F)F`, for which the result was inactive.

As to `O=C(Cl)C(F)(F)C(F)(F)C(F)(F)C(F)(F)C(F)(F)C(F)(F)F`, the outcome was inactive.

For `Cc1cc(O)c(C(C)(C)C)cc1C(C)(C)C`, the concentration at half-maximal activity (AC50) is 9.79 µM (active).

For the compound `OCC(F)(F)C(F)(F)C(F)(F)CO`, the outcome was inactive.

Turning to `O=C(O)C(F)(F)OC(F)(F)C(F)(F)OC(F)(F)C(F)(F)OC(F)(F)F`, the result was inactive.

In the case of `Cc1cnccn1`, the result was inactive.

Turning to `FC(F)(F)C(F)(F)C(F)(F)C(F)(F)C(F)(F)C(F)(F)C(F)(F)CCI`, the outcome was inactive.

For `NCC(F)(F)C(F)(F)C(F)(F)C(F)(F)C(F)(F)C(F)(F)C(F)(F)C(F)(F)F`, the outcome was inactive.

On to `NS(=O)(=O)C(F)(F)C(F)(F)C(F)(F)C(F)(F)C(F)(F)C(F)(F)F`, for which the outcome was inactive.

Turning to `NC(=O)C(F)(F)C(F)(F)C(F)(F)C(F)(F)C(F)(F)C(F)(F)C(F)(F)F`, the result was inactive.

`O=C(c1ccccc1)c1ccc(O)cc1O`: the outcome was inactive.

Consider `CCN(CC)c1ccc(N=Nc2ccccc2)cc1`, for which the outcome was inactive.

Turning to `OCCCC(F)(F)C(F)(F)C(F)(F)C(F)(F)C(F)(F)C(F)(F)C(F)(F)C(F)(F)F`, the half-maximal activity concentration (AC50) is 29.7 µM (active) and 19.9 µM (active).

In the case of `O=C(O)C(F)(F)C(F)(F)C(F)(F)C(=O)O`, the outcome was inactive.

On to `O=C1C=CC(=O)N1c1ccc(Cc2ccc(N3C(=O)C=CC3=O)cc2)cc1`, for which the half-maximal activity concentration (AC50) is 8.82 µM (active).

Take `FC(F)(F)C(F)(F)C(F)(F)C(F)(F)C(F)(F)C(F)(F)CC[Si](Cl)(Cl)Cl`: the result was inactive.

Take `CCN=C1C=CC(=C(c2ccc(N(CC)CC)cc2)c2ccc(N(CC)CC)cc2)c2ccccc21`: the AC50 was 501 nM (active) and 519 nM (active).

As for `Cc1cc(C)c(O)c(C(C)(C)C)c1`, the outcome was inactive.

In the case of `CCN(CC)c1ccc(C=O)c(O)c1`, the outcome was inactive.

As for `OCC(O)CC(F)(F)C(F)(F)C(F)(F)C(F)(F)F` (stereo not given), the outcome was inactive.

With `O=C(O)CCC(F)(F)C(F)(F)C(F)(F)C(F)(F)C(F)(F)C(F)(F)C(F)(F)F`, the outcome was inactive.

For `OC(O)C(F)(F)C(F)(F)F`, the result was inactive.

On to `O=C(F)C1(F)C(F)(F)C(F)(F)C(F)(F)C(F)(F)C1(F)F`, for which the outcome was inactive.

Take `O=S(=O)(O)CCC(F)(F)C(F)(F)C(F)(F)C(F)(F)C(F)(F)C(F)(F)C(F)(F)C(F)(F)F`: the concentration at half-maximal activity (AC50) is 47.1 µM (active) and the result was inactive.
